For this assay, the system named is Calcium channel L-type (rat). As to the kind of experiment: PubChem AID 1788. To be noted: MDS Pharma lead profiling panel, radioligand binding, benzothiazepine site, at 10 µM, hits give high values.

A number with no mark means an inactive call. The rule behind the calls is not given here.

For orientation: inhibition means the relative decrease from the control value, in per cent.

Turning to `CCOC(=O)N1CCC(NCCNC(=O)c2ccccc2C)CC1`, the inhibition was -4%.

Values taken from PubChem BioAssay AID1788 (Vanderbilt High Throughput Screening Facility, 2009).
